The text below walks through data of PubChem BioAssay (EPA / NIEHS).

The target of test [1] is human Phosphodiesterase 5 (PDE5), PDE5A (gene 8654) (UniProt O76074). As to the kind of experiment: NVS_ENZ_hPDE5: NovaScreen (NVS) Enzymatic Assay for human Phosphodiesterase 5 (PDE5) (AID 2283194). The procedure, abridged: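 Screening began in duplicate at 25 uM, with actives taken into concentration-response. Enzyme activity of recombinant PDE5 toward its substrate was measured at 1 h by fluorescence mobility-shift detection, relative to DMSO controls.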

For test [2], the target named is Tyrosine-protein phosphatase non-receptor type 12 (Homo sapiens) (UniProt Q05209). The test is described as follows: NVS_ENZ_hPTPN12: NovaScreen (NVS) Enzymatic Assay for human Protein Tyrosine Phosphatase Non-receptor Type 12 (PTPN12) (AID 2283204). The procedure, abridged:
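Single-concentration duplicates (25 uM) preceded singleton concentration-response up to 50 uM for chemicals passing threshold. Cell-free recombinant PTPN12 activity was read 1.33 h after dosing via fluorescence after mobility-shift separation; loss of signal versus DMSO.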

Test [3] deals with human Phosphodiesterase 10 (PDE10), PDE10A (gene 10846) (UniProt Q9Y233). The test is described as follows: NVS_ENZ_hPDE10: NovaScreen (NVS) Enzymatic Assay for human Phosphodiesterase 10 (PDE10) (AID 2283195). The gist of the method: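 Fluorescence readout after mobility-shift separation of substrate and product, 1 h reaction with recombinant human enzyme. Single-concentration duplicates at 25 uM, then concentration-response up to 50 uM for chemicals reaching threshold; DMSO baseline.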
human Phosphodiesterase 10 (PDE10), PDE10A (gene 10846), sequence (Q9Y233 whole entry, looked up): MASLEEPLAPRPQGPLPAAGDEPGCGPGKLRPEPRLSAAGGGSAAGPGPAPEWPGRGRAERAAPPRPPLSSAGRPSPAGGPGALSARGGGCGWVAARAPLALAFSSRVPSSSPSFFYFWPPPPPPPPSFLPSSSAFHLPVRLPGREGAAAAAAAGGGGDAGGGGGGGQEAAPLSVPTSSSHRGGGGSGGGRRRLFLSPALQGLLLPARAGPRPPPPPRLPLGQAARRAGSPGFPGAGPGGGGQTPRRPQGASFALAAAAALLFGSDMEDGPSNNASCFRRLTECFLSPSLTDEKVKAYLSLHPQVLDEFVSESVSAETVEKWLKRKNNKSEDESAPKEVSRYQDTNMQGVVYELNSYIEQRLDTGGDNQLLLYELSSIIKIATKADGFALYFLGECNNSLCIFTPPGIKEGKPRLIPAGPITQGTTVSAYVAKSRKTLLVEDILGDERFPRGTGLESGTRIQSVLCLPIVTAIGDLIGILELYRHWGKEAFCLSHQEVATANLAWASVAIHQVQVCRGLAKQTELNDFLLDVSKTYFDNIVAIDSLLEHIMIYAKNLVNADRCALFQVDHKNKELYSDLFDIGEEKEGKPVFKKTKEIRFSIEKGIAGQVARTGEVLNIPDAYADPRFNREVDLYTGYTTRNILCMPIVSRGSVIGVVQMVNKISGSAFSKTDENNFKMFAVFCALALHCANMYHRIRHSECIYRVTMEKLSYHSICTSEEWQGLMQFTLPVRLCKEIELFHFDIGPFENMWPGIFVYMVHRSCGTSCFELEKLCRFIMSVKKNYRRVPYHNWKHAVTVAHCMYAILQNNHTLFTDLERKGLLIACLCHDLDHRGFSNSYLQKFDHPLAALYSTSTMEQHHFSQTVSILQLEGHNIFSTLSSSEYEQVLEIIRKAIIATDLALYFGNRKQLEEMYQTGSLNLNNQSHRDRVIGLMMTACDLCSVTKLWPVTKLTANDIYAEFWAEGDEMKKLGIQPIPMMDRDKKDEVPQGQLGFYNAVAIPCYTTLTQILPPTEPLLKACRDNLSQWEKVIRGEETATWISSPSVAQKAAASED

Test [4] concerns the target cAMP-dependent protein kinase catalytic subunit alpha (Homo sapiens) (UniProt P17612). As to the kind of experiment: NVS_ENZ_hPKA: NovaScreen (NVS) Enzymatic Assay for human Protein Kinase A (PKA) (AID 2283192). The gist of the method:
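Cell-free kinase activity read by fluorescence after mobility-shift separation of substrate and product, 1 h post-dosing. Single-concentration duplicate screen (25 uM) preceded singleton concentration series (top 50 uM); loss of signal versus DMSO.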

Test [5] has as its target human Phosphoinositide 3-kinase alpha (PI3Ka), PIK3CA (gene 5290) (UniProt P42336). The test is described as follows: NVS_ENZ_hPI3Ka: NovaScreen (NVS) Enzymatic Assay for human Phosphoinositide 3-kinase alpha (PI3Ka) (AID 2283196). The procedure, abridged: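 Chemicals were first screened at 25 uM in duplicate, then hits were run as concentration series up to 50 uM. Enzyme activity was measured by fluorescence after mobility-shift separation, with loss of signal relative to DMSO taken as activity.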

Test [6] has as its target human Protein Tyrosine Phosphatase Non-receptor Type 9 (PTPN9), PTPN9 (gene 5780) (UniProt P43378). As to the kind of experiment: NVS_ENZ_hPTPN9: NovaScreen (NVS) Enzymatic Assay for human Protein Tyrosine Phosphatase Non-receptor Type 9 (PTPN9) (AID 2283209). The gist of the method: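 Sf9-expressed enzyme in a cell-free assay, fluorescence read 1.33 h after dosing with mobility-shift separation of substrate and product. Tested at 25 uM in duplicate, then up to 50 uM; signal loss versus DMSO.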

The target of test [7] is human Phosphodiesterase 4A1 (PDE4A1), PDE4A (gene 5141) (UniProt P27815). The test is described as follows: NVS_ENZ_hPDE4A1: NovaScreen (NVS) Enzymatic Assay for human Phosphodiesterase 4A1 (PDE4A1) (AID 2283191). The gist of the method: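 Fluorescent substrate turnover by recombinant PDE4A1 read after 1 h by mobility-shift separation. Primary duplicate screen at 25 uM; hits retested in concentration series with a 50 uM maximum, relative to DMSO.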
human Phosphodiesterase 4A1 (PDE4A1), PDE4A (gene 5141), sequence (P27815 whole entry, looked up): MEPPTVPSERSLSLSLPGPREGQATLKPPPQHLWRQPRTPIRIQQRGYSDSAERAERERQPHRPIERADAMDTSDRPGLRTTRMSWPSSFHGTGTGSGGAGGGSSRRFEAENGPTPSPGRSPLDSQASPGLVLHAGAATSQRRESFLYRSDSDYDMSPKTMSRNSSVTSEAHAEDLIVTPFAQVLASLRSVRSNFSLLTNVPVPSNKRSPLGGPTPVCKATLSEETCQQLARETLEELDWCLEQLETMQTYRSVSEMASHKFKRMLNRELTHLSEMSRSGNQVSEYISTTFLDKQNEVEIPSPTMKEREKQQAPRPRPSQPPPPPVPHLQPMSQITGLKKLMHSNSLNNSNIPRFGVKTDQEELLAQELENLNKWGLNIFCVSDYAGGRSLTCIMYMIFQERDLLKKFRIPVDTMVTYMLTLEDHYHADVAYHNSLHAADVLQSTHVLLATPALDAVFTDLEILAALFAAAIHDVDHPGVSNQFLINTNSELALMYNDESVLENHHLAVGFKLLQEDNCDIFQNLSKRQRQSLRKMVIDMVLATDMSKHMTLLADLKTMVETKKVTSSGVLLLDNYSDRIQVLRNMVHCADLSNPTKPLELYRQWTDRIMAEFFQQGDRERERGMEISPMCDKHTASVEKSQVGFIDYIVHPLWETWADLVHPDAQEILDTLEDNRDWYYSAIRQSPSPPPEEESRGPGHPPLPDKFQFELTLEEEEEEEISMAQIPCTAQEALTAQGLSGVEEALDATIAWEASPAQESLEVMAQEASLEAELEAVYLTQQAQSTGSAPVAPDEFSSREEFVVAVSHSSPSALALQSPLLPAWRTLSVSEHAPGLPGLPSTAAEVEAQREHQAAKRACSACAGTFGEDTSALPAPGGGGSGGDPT

Test [8] deals with human Protein Tyrosine Phosphatase Non-receptor Type 1 (PTPN1), PTPN1 (gene 5770) (UniProt P18031). The test is described as follows: NVS_ENZ_hPTPN1: NovaScreen (NVS) Enzymatic Assay for human Protein Tyrosine Phosphatase Non-receptor Type 1 (PTPN1) (AID 2283201). The procedure, abridged:
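Chemicals were first tested in duplicate at 25 uM, and those passing threshold went on to singleton concentration series topping at 50 uM. Recombinant enzyme, specific substrate, product separated by mobility shift, fluorescence read at 1.33 h; activity loss relative to DMSO.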

Test [9] addresses Tyrosine-protein phosphatase non-receptor type 11 (Homo sapiens) (UniProt Q06124). The test is described as follows: NVS_ENZ_hPTPN11: NovaScreen (NVS) Enzymatic Assay for human Protein Tyrosine Phosphatase Non-receptor Type 11 (PTPN11) (AID 2283202). The gist of the method: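 Compounds first tested in duplicate at 25 uM; those reaching ~30% inhibition rerun in singleton concentration-response, top 50 uM. Phosphatase activity measured after 0.5 h by fluorescence with mobility-shift separation, relative to DMSO.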

Test [10] deals with Tyrosine-protein phosphatase non-receptor type 13 (Homo sapiens) (UniProt Q12923). As to the kind of experiment: NVS_ENZ_hPTPN13: NovaScreen (NVS) Enzymatic Assay for human Protein Tyrosine Phosphatase Non-receptor Type 13 (PTPN13) (AID 2283205). The procedure, abridged:
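Screened first at a single 25 uM in duplicate; compounds passing the threshold (e.g. 30% inhibition) were rerun in concentration series, top 50 uM. Recombinant enzyme, fluorescent substrate, mobility-shift separation, 0.5 h read. Data fitted as inhibition relative to DMSO.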

Test [11] deals with Tyrosine-protein phosphatase non-receptor type 14 (Homo sapiens) (UniProt Q15678). The test is described as follows: NVS_ENZ_hPTPN14: NovaScreen (NVS) Enzymatic Assay for human Protein Tyrosine Phosphatase Non-receptor Type 14 (PTPN14) (AID 2283206). The gist of the method:
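Fluorescent substrate turnover by recombinant human PTPN14 was measured 0.5 h after compound addition, with substrate and product separated by mobility shift. Single-point screening at 25 uM, then concentration-response up to 50 uM for chemicals meeting threshold (e.g., 30% inhibition).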

For test [12], the target named is human Protein Tyrosine Phosphatase Non-receptor Type 4 (PTPN4), PTPN4 (gene 5775) (UniProt P29074). The test is described as follows: NVS_ENZ_hPTPN4: NovaScreen (NVS) Enzymatic Assay for human Protein Tyrosine Phosphatase Non-receptor Type 4 (PTPN4) (AID 2283208). The gist of the method:
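Screened in duplicate at 25 uM, with hits then titrated to a top concentration of 50 uM. Recombinant Sf9-derived PTPN4 turnover was read by fluorescence with electrophoretic separation, 1.33 h after compound addition. DMSO served as baseline.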

For test [13], the target named is human Protein Tyrosine Phosphatase Non-receptor Type 6 (PTPN6), PTPN6 (gene 5777) (UniProt P29350). As to the kind of experiment: NVS_ENZ_hPTPN6: NovaScreen (NVS) Enzymatic Assay for human Protein Tyrosine Phosphatase Non-receptor Type 6 (PTPN6) (AID 2283210). The procedure, abridged:
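Recombinant human PTPN6 from SF9 cells, enzyme activity followed by fluorescence after mobility-shift separation of substrate and product at 1.33 h. Chemicals first tested at a single 25 uM in duplicate, then confirmed across concentration series; loss of signal relative to DMSO.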

In test [14] the target is human Protein Tyrosine Phosphatase Receptor Type B (PTPRB), PTPRB (gene 5787) (UniProt P23467). As to the kind of experiment: NVS_ENZ_hPTPRB: NovaScreen (NVS) Enzymatic Assay for human Protein Tyrosine Phosphatase Receptor Type B (PTPRB) (AID 2283211). The gist of the method: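 Recombinant human PTPRB with a fluorescent substrate, product separated by electrophoretic mobility shift; read 1 h after dosing. Primary screen in duplicate at 25 uM; actives then retested in concentration series; loss of signal versus DMSO.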

Test [15] addresses human Protein Tyrosine Phosphatase Receptor Type F (PTPRF), PTPRF (gene 5792) (UniProt P10586). As to the kind of experiment: NVS_ENZ_hPTPRF: NovaScreen (NVS) Enzymatic Assay for human Protein Tyrosine Phosphatase Receptor Type F (PTPRF) (AID 2283213). The procedure, abridged:
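Cell-free fluorescence enzyme assay with recombinant protein and substrate; product separated by electrophoretic mobility shift. Read 1 h after dosing, single 25 uM duplicate screen, then concentration-response up to 50 uM; loss of signal vs DMSO.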

For test [16], the target named is human Protein Tyrosine Phosphatase Receptor Type M (PTPRM), PTPRM (gene 5797) (UniProt P28827). The test is described as follows: NVS_ENZ_hPTPRM: NovaScreen (NVS) Enzymatic Assay for human Protein Tyrosine Phosphatase Receptor Type M (PTPRM) (AID 2283215). The procedure, abridged:
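Read-out is fluorescence after electrophoretic separation of substrate and product, taken 1.33 h post-dosing with recombinant enzyme. Compounds screened at 25 uM in duplicate, then concentration series for actives; activity as signal loss relative to DMSO.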

Test [17] addresses human Sirtuin 2 (SIRT2), SIRT2 (gene 22933) (UniProt Q8IXJ6). As to the kind of experiment: NVS_ENZ_hSIRT2: NovaScreen (NVS) Enzymatic Assay for human Sirtuin 2 (SIRT2) (AID 2283217). The gist of the method:
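Single-point duplicate screen at 25 uM, then concentration-response (max 50 uM) for chemicals passing threshold. Enzyme activity of recombinant human SIRT2 measured after 1 hr by fluorescence with mobility-shift separation of product; DMSO baseline.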

For test [18], the target named is human Sirtuin 1 (SIRT1), SIRT1 (gene 23411) (UniProt Q96EB6). The test is described as follows: NVS_ENZ_hSIRT1: NovaScreen (NVS) Enzymatic Assay for human Sirtuin 1 (SIRT1) (AID 2283219). The gist of the method: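 Cell-free recombinant SIRT1 with a fluorescent substrate; substrate and product separated by electrophoretic mobility shift and read by fluorescence intensity, 1 h after dosing. Primary screen at 25 uM in duplicate; hits re-run in concentration-response up to 50 uM, relative to DMSO.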

The target of test [19] is human Sirtuin 3 (SIRT3), SIRT3 (gene 23410) (UniProt Q9NTG7). As to the kind of experiment: NVS_ENZ_hSIRT3: NovaScreen (NVS) Enzymatic Assay for human Sirtuin 3 (SIRT3) (AID 2283222). The gist of the method:
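Cell-free enzyme assay with recombinant protein and fluorescent substrate, product separated by electrophoretic mobility shift; read 1 hour after dosing. Screened in duplicate at 25 uM, then singleton concentration-response up to 50 uM; loss of signal versus DMSO.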

Test [20] concerns the target Serine/threonine-protein phosphatase PP1-alpha catalytic subunit (Homo sapiens) (UniProt P62136). As to the kind of experiment: NVS_ENZ_hPPP1CA: NovaScreen (NVS) Enzymatic Assay for human Protein Phosphatase 1 Aatalytic subunit Alpha (PPP1CA) (AID 2283200). The gist of the method:
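Chemicals were first screened in duplicate at 25 uM, and those passing threshold (e.g. 30% inhibition) were run as concentration series to 50 uM. Cell-free recombinant protein, 1.33 h read, fluorescent substrate/product mobility-shift detection, normalised to DMSO.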

Molecules are shown by their SMILES. Records with an inconclusive call do not appear. Where a structure was tested more than once in an assay, its records may differ in their call. Activity calls are given as the source filed them. The calls were made as follows: active = hit-call score of the fitted dose curve at least 0.9, where 1 is the maximum; inconclusive = response in the unintended direction; inactive = score below 0.9.

human Phosphoinositide 3-kinase alpha (PI3Ka), PIK3CA (gene 5290), sequence (P42336 whole entry, looked up): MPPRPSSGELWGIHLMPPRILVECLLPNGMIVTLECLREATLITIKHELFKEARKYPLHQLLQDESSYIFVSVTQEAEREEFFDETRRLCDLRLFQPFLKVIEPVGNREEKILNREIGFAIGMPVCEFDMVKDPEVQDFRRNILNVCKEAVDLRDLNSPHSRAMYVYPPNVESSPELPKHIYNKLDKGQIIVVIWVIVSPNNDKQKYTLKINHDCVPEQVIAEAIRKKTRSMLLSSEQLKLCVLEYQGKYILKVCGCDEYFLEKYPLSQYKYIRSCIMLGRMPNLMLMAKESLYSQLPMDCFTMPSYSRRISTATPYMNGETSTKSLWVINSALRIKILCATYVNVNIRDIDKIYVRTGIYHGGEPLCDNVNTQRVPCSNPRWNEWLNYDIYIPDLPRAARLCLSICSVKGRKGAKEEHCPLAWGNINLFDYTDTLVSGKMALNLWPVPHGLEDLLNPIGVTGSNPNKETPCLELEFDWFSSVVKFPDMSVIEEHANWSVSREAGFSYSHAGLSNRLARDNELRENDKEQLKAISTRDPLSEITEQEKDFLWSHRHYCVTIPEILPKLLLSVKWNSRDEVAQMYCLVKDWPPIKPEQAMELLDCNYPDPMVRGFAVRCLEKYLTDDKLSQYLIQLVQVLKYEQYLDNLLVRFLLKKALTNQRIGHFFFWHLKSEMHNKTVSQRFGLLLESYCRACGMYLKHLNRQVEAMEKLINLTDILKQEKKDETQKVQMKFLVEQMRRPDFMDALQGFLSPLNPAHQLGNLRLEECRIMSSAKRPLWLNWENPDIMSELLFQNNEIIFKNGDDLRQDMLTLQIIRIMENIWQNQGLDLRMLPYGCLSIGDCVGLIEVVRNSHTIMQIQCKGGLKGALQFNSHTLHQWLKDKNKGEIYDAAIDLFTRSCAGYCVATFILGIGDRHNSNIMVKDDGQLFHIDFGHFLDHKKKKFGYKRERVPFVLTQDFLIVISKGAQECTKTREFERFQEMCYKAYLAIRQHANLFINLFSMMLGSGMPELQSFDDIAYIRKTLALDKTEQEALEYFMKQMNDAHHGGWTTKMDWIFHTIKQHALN
human Protein Tyrosine Phosphatase Non-receptor Type 6 (PTPN6), PTPN6 (gene 5777), sequence (P29350 whole entry, looked up): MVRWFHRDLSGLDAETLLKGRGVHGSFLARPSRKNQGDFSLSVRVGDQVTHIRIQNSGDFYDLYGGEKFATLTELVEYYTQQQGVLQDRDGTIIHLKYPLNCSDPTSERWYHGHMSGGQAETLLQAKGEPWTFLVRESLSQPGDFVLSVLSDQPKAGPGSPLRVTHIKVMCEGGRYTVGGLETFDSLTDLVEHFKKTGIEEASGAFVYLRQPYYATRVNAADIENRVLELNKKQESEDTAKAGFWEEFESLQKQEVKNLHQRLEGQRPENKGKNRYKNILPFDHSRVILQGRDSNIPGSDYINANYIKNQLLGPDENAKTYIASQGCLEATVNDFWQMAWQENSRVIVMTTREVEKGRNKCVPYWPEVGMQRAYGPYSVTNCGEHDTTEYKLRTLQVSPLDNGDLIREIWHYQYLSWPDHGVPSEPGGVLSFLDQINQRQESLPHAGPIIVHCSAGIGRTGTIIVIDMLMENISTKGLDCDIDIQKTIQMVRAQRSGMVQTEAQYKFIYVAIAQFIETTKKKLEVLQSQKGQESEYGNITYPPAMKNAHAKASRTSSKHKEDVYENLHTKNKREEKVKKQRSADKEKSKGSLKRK
human Protein Tyrosine Phosphatase Non-receptor Type 9 (PTPN9), PTPN9 (gene 5780), sequence (P43378 whole entry, looked up): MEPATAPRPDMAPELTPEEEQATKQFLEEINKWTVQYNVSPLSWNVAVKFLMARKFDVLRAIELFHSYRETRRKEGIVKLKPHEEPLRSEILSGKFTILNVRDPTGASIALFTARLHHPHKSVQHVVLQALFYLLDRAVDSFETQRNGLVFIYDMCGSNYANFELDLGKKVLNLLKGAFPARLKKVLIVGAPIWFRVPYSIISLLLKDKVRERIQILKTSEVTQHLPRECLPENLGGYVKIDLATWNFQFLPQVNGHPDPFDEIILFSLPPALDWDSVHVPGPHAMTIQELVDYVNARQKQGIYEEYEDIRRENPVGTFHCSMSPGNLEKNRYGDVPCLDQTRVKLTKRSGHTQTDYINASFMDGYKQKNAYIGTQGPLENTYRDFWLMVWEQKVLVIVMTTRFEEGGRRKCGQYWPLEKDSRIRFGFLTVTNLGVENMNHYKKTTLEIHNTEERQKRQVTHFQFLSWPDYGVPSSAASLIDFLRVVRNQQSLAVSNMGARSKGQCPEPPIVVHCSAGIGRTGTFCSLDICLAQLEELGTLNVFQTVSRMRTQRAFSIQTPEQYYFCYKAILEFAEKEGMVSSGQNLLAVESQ
Tyrosine-protein phosphatase non-receptor type 12 (Homo sapiens), sequence (Q05209 whole entry, looked up): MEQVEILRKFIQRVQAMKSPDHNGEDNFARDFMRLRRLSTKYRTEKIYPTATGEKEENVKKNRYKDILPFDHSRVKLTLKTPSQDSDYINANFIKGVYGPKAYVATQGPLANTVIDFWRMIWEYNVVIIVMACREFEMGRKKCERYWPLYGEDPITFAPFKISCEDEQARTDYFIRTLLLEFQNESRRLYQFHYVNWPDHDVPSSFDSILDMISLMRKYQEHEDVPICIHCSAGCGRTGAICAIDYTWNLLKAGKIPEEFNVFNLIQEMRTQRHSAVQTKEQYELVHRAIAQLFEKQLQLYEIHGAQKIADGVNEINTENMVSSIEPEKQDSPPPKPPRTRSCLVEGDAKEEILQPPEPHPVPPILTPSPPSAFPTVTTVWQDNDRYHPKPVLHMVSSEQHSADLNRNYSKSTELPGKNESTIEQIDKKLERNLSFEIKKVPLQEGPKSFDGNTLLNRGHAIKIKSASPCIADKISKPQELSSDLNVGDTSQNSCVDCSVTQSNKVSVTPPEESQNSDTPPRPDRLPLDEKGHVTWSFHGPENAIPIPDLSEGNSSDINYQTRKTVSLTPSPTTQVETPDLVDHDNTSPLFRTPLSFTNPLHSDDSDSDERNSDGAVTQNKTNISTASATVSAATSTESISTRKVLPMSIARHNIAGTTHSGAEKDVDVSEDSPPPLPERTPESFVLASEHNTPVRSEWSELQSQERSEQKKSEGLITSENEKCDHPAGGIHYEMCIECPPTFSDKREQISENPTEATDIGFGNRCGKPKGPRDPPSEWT

For `CCCCCC(C)OC(=O)COc1ccc(Cl)c2cccnc12` (configuration not stated), the call in test [1] and in test [2] was inactive.
With `CCc1cccc(CC)c1NC(=O)C(=O)O`, in test [3], the compound was called inactive.
On to `O=C1NS(=O)(=O)c2ccccc21`, for which the compound was classed as inactive in [4].
Regarding `CCOC(OCC)C(=O)c1ccccc1`, in test [3], the result was inactive.
As to `NC(=NCCCCCCN=C(N)/N=C(\N)Nc1ccc(Cl)cc1)/N=C(\N)Nc1ccc(Cl)cc1`, the concentration at half-maximal activity (AC50) in [5] is 0.531 µM (active).
Consider `OCC(CO)(CBr)CBr`, for which the call in [6] was inactive.
Take `O=C1OC2(c3ccccc31)c1cc(I)c(O)c(I)c1Oc1c2cc(I)c(O)c1I`: in test [3], the compound was called inactive.
As to `O=C(NO)c1ccccc1`, in test [3], the AC50 is 7.2 µM (active) and the compound was called inactive. Besides, the compound was classed as inactive in test [5].
`O=C(c1ccccc1)c1ccccc1`: in test [1], the compound was called inactive.
In the case of `CCCCCCCCCCCCOS(=O)(=O)O`, the AC50 in test [7] was 11.8 µM (active); in test [4], 42.4 µM (active); in test [3], 25 µM (active); in test [8], 22.7 µM (active); in test [9], 38.4 µM (active); in test [2] it was 11.9 µM (active). For the same compound, the AC50 is 46.3 µM (active) in test [10]; 10.7 µM (active) in test [12]; 16.8 µM (active) in test [6]; 25 µM (active) in [13]; 7.45 µM (active) in [14]; 25 µM (active) in [16]. Also, in test [17], the half-maximal activity concentration (AC50) was 25 µM (active). Besides, the result in test [5], in [11], in test [15], in [18] and in test [19] was inactive.
For the compound `C=COC(=O)C(C)(C)CCCCCC`, in test [5], the compound was classed as inactive.
For `CC(=O)Nc1ccc(O)cc1`, the compound was called inactive in test [20].
On to `CC(=O)CC(C)C`, for which the call in test [3] was inactive.
`CCN(CC)CC`: the outcome in test [5] was inactive.
`O=C(NCc1ncc(C(F)(F)F)cc1Cl)c1c(Cl)cccc1Cl`: in test [3], the outcome was inactive.
Take `CCOCCOCC`: the outcome in test [5] was inactive.
On to `CCCCCCCCCCCC`, for which, in test [5], the compound was called inactive.
For the compound `Clc1ccc(Nc2nnc(Cc3ccncc3)c3ccccc23)cc1`, in test [3], the call was inactive.
On to `CC(C)C=O`, for which the result in test [5] was inactive.
For the compound `CCCCC(CC)C(=O)OCCOCCOCCOCCOC(=O)C(CC)CCCC` (configuration not stated), in test [5], the outcome was inactive.
For `CCCCCCCCCCCCCCCCCC[N+](C)(C)Cc1ccccc1`, the compound was classed as inactive in [3].
Consider `CCCCC(CC)C(=O)O` (configuration not stated), for which the compound was classed as inactive in test [13].
On to `CCC1CO1` (configuration not stated), for which the AC50 in test [3] was 6.67 µM (active).
As to `CCCC=O`, the call in [3] was inactive.
Consider `CS(=O)(=O)c1ccc([C@@H](CC2CCCC2)C(=O)Nc2cnccn2)cc1Cl`, for which the result in [7] was inactive. For the same compound, the AC50 in test [1] was 8.2 µM (active).
In the case of `CCCCCCCCC(C)=O`, the call in [3] was inactive.

The AC50 is the concentration at which the activity in the assay is half-maximal.
